In the experiment the target is NAD-dependent protein deacylase sirtuin-5, mitochondrial (Homo sapiens) (UniProt Q9NXA8). Briefly: blockers of sirtuin-5 peptide desuccinylation – biochemical, fluorescence imaging, cherry-pick, set 6, dose response (AID 720597).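 Further: lower AMC signal can also come from blocking the trypsin step.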

Structures are written as SMILES. Entries with a potency or affinity are not part of this list. Activity calls are given as the source filed them.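 How the source made its calls: active means fitted half-maximal dose no more than twice the top valid tested dose, for compounds that lower signal; inconclusive means fit invalid, or curve flat with activity between -70 and -30; inactive means potency past limit, curve flat within ±30, or signal increasing.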

These results are taken from PubChem BioAssay AID720597 (Broad Institute, 2013).

NAD-dependent protein deacylase sirtuin-5, mitochondrial (Homo sapiens), sequence (Q9NXA8 whole entry, looked up): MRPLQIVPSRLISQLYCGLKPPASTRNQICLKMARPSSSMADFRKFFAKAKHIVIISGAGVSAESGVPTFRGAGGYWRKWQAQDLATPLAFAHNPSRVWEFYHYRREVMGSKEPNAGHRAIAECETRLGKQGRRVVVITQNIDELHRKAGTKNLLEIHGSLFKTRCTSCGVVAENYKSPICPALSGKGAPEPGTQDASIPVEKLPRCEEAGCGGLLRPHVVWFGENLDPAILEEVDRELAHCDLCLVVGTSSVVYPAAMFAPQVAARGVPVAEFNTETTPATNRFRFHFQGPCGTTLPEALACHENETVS

As to `O=C(NCC[C@@H]1CC[C@@H](NS(=O)(=O)c2ccc(Cl)cc2)[C@H](CO)O1)c1ccccc1F`, the compound was classed as inactive.

Turning to `C[C@H](CO)N1C[C@H](C)[C@H](CN(C)C(=O)NC2CCCCC2)Oc2ccc(NC(=O)Nc3ccccc3)cc2C1=O`, the outcome was inactive.

Consider `CN(C)C(=O)c1cccc(-c2ccc([C@H]3[C@@H](CO)N4CCCCN(S(C)(=O)=O)C[C@@H]34)cc2)c1`, for which the result was inactive.

Consider `Cc1ccc(S(=O)(=O)N(C)C[C@H]2OCCCC[C@@H](C)Oc3ccc(NS(=O)(=O)c4ccccc4)cc3C(=O)N([C@@H](C)CO)C[C@@H]2C)cc1`, for which the result was inactive.

As to `CO[C@H]1CN(C)C(=O)c2ccc(NC(C)=O)cc2OC[C@H](C)N(Cc2nccs2)C[C@@H]1C`, the compound was classed as inactive.

`COc1ccc(S(=O)(=O)Nc2ccc3c(c2)C(=O)N([C@H](C)CO)C[C@H](C)[C@@H](CN(C)Cc2ccc(C(F)(F)F)cc2)OCCCC[C@H](C)O3)cc1`: the outcome was inactive.

`Cc1ccc(S(=O)(=O)N(C)C[C@@H]2OCCCC[C@@H](C)Oc3ccc(NS(=O)(=O)c4ccc(F)cc4)cc3C(=O)N([C@@H](C)CO)C[C@H]2C)cc1`: the call was inactive.

For the compound `C[C@H](CO)N1C[C@H](C)[C@H](CN(C)Cc2ccc(Cl)c(Cl)c2)Oc2ccc(NC(=O)CCCCCC(=O)Nc3ccccc3N)cc2C1=O`, the result was inactive.

As to `COc1ccc(CN(C)C[C@H]2OCCCC[C@@H](C)Oc3ccc(NC(=O)NC4CCCCC4)cc3C(=O)N([C@H](C)CO)C[C@H]2C)cc1`, the compound was called inactive.

Regarding `Cc1ccc(S(=O)(=O)Nc2ccc3c(c2)C(=O)N([C@H](C)CO)C[C@@H](C)[C@H](CN(C)C(=O)Nc2ccc(F)cc2)OCCCC[C@H](C)O3)cc1`, the result was inactive.

In the case of `C[C@H]1CCCCO[C@H](CN(C)C(=O)Nc2ccc(C(F)(F)F)cc2)[C@@H](C)CN([C@@H](C)CO)C(=O)c2cc(NS(=O)(=O)c3ccc(Cl)cc3)ccc2O1`, the compound was called inactive.

As for `C[C@H](CO)N1C[C@H](C)[C@@H](CN(C)S(=O)(=O)c2ccc(F)cc2)Oc2cc(C#Cc3ccc(F)cc3)ccc2S1(=O)=O`, the outcome was inactive.

Take `C[C@@H]1CN([C@H](C)CO)S(=O)(=O)c2ccc(C3=CCCCC3)cc2O[C@H]1CN(C)C(=O)Nc1ccc2c(c1)OCO2`: the compound was classed as inactive.

On to `COc1ccc(S(=O)(=O)Nc2ccc3c(c2)C(=O)N([C@@H](C)CO)C[C@H](C)[C@@H](CN(C)Cc2ccc(C(F)(F)F)cc2)OCCCC[C@@H](C)O3)cc1`, for which the compound was called inactive.

For `C[C@H](CO)N1C[C@H](C)[C@@H](CN(C)Cc2ccc(Cl)c(Cl)c2)Oc2ccc(NS(=O)(=O)c3ccccc3)cc2CC1=O`, the result was inactive.

As to `CC(=O)N(C)C[C@H]1Oc2ncc(-c3cccc(F)c3)cc2C(=O)N([C@@H](C)CO)C[C@H]1C`, the result was inactive.

In the case of `C[C@H](NC(=O)C[C@@H]1CC[C@H]2[C@@H](COC[C@@H](O)CN2C(=O)Nc2cccc(F)c2)O1)c1ccccc1`, the compound was classed as inactive.

Turning to `CC(C)CC#Cc1ccc2c(c1)O[C@H](CN(C)C(=O)CC1CC1)[C@@H](C)CN([C@@H](C)CO)S2(=O)=O`, the outcome was inactive.

For `C[C@@H]1CN([C@@H](C)CO)C(=O)Cc2cc(NC(=O)CCCCCC(=O)Nc3ccccc3N)ccc2O[C@@H]1CN(C)Cc1ccc(Oc2ccccc2)cc1`, the compound was called inactive.

Take `C[C@@H]1CN([C@@H](C)CO)C(=O)Cc2cc(NS(=O)(=O)c3ccc(Cl)cc3)ccc2O[C@H]1CN(C)Cc1ccc(Oc2ccccc2)cc1`: the compound was classed as inactive.

Turning to `C[C@@H]1CN([C@@H](C)CO)S(=O)(=O)c2ccc(C#CC3CC3)cc2O[C@@H]1CN(C)Cc1ccccc1F`, the compound was classed as inactive.

Regarding `C[C@H]1CCCCO[C@H](CN(C)Cc2ccc(C(F)(F)F)cc2)[C@@H](C)CN([C@@H](C)CO)C(=O)c2cc(NS(=O)(=O)c3ccc(Cl)cc3)ccc2O1`, the result was inactive.

Take `COc1ccc(NC(=O)Nc2ccc3c(c2)C(=O)N([C@H](C)CO)C[C@@H](C)[C@@H](CN(C)Cc2ccc(C(F)(F)F)cc2)O3)cc1`: the outcome was inactive.

Consider `CO[C@@H]1CN(C)C(=O)c2ccc(NS(C)(=O)=O)cc2OC[C@@H](C)N(Cc2nccs2)C[C@H]1C`, for which the compound was classed as inactive.

With `COc1cc2c(cc1OC)CN(C(=O)[C@@H]1[C@H]3C(=O)O[C@H](c4ccccc4)[C@H](c4ccccc4)N3[C@H](c3ccc(OCCO)cc3)[C@@]13C(=O)Nc1ccc(C#CCNC(N)=O)cc13)CC2`, the call was inactive.

In the case of `CC(C)c1cn(CC[C@H]2CC[C@H](NS(=O)(=O)c3ccc(F)cc3)[C@@H](CO)O2)nn1`, the outcome was inactive.
